Data published in PubChem BioAssay.
Unmarked numbers belong to inactive results. For some of these results: Results with a measured potency or affinity are listed apart. Calls of active or inactive are those of the source. Unless noted, the rule behind the calls is not given here.

Experiments:
[1] = antimalarial activity against Dd2 strain (AID 2302;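 active = growth inhibition above 50% at the single 2 µM test dose, taken to imply half-maximal potency below 2 µM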;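 note: 0% = DMSO untreated growth and 100% = chloroquine plus artemisinin killed control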); details: P. falciparum Dd2 in RBCs, LDH growth readout, 72 h; at 2 µM; hits give high values
[2] = human hepatoma cell viability loss – ATP luminescence, cytotoxicity control for P. falciparum antimalarial project, primary screen (AID 2303;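 active = inhibition above 50%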;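 note: 0% = DMSO wells and 100% = digitonin-killed cells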); details: HepG2 viability, 24-48 h, at 10 µM, hits give high values
[3] = target: L-lactate dehydrogenase (Plasmodium falciparum (isolate CDC / Honduras)) (UniProt Q27743); test: PfLDH activity inhibition – cell lysate, 3D7 strain, counter-screen for P. falciparum growth inhibition project (AID 2304);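 note: 0% = vehicle and 100% = reference inhibitor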; details: P. falciparum 3D7 crude extract, LDH APAD/NBT absorbance; at 2 µM; hits give high values
Sequence of L-lactate dehydrogenase (Plasmodium falciparum (isolate CDC / Honduras)) (Q27743 whole entry, looked up): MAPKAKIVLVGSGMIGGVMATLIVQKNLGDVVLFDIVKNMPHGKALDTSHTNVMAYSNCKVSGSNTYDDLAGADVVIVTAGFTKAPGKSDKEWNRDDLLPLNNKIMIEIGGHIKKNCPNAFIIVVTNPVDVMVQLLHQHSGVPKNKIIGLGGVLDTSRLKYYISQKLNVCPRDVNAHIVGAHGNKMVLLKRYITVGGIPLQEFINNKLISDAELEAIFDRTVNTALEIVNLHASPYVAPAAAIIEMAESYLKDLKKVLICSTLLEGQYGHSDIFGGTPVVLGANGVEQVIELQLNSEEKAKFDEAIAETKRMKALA

[4] = inhibition of 3D7 malaria parasite growth – strain 3D7 (AID 2306);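 note: 0% = DMSO wells and 100% = chloroquine plus artemisinin control wells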; details: P. falciparum 3D7 erythrocytic growth, LDH absorbance, 72 h; at 2 µM; hits give high values
[5] = target: Calcium-dependent protein kinase 1 (Plasmodium falciparum (isolate 3D7)) (UniProt P62344); test: PfCDPK1 kinase inhibitors, biochemical, TCAMS library (AID 1159585; cut-off not given, nearly all actives have IC50 up to about 0.98 µM;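 note: inhibitors leave more ATP so luminescence rises with inhibition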); details: recombinant PfCDPK1, Kinase-Glo ATP depletion luminescence
Sequence of Calcium-dependent protein kinase 1 (Plasmodium falciparum (isolate 3D7)) (P62344 whole entry, looked up): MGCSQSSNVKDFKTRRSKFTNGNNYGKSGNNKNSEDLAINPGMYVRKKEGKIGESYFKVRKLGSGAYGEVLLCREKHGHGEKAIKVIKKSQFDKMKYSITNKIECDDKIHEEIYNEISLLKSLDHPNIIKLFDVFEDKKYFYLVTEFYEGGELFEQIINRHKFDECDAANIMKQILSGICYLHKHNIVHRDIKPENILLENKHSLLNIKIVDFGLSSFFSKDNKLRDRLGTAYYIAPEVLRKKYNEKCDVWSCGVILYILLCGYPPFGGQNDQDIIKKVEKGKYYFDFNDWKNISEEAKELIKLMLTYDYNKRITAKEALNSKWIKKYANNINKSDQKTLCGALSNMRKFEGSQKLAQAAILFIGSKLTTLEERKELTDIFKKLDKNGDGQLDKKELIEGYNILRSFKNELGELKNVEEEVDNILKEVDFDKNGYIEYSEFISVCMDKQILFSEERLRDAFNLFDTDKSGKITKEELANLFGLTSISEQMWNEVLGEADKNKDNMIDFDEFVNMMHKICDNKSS

[6] = target: Plasmodium falciparum protein kinase 6 (PK6, PF3D7_1337100) (UniProt Q8IDW1); test: PfPK6 kinase inhibitors, biochemical, TCAMS library (AID 1159586); details: recombinant PfPK6, Kinase-Glo ATP depletion luminescence
Sequence of Plasmodium falciparum protein kinase 6 (PK6, PF3D7_1337100) (Q8IDW1 1-305): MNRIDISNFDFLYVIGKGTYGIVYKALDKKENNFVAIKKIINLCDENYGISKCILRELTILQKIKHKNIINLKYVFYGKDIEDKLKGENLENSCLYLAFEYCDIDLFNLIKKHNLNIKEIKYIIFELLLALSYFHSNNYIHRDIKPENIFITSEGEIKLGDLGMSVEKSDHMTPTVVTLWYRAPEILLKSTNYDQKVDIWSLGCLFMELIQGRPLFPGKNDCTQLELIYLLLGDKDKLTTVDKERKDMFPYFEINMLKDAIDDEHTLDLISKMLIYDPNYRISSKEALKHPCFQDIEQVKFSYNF

[7] = target: Protein kinase 7 (PK7), Plasmodium falciparum 3D7 (PF3D7_0213400) (UniProt Q7YTF7); test: inhibition of Plasmodium PK7 catalytic activity – biochemical, TCAMS antimalarial set, Kinase-Glo luminescence (AID 1159587); details: recombinant PfPK7, Kinase-Glo ATP depletion luminescence
Sequence of Protein kinase 7 (PK7), Plasmodium falciparum 3D7 (PF3D7_0213400) (Q7YTF7 1-343): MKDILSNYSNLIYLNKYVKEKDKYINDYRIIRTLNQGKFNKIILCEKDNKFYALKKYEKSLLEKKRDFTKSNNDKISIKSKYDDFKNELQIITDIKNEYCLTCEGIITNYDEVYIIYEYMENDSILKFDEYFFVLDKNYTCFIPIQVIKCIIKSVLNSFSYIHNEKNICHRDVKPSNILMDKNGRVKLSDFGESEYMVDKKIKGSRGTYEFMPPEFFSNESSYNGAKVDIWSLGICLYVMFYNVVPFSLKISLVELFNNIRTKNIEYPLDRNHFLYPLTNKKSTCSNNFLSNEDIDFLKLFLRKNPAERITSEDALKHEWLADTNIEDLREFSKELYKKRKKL

[8] = target: Calcium-dependent protein kinase 4 (Plasmodium falciparum (isolate 3D7)) (UniProt Q8IBS5); test: PfCDPK4 kinase inhibitors, biochemical, TCAMS library (AID 1159588; cut-off not given, nearly all actives have IC50 up to about 0.91 µM); details: recombinant PfCDPK4, Kinase-Glo ATP depletion luminescence
Sequence of Calcium-dependent protein kinase 4 (Plasmodium falciparum (isolate 3D7)) (Q8IBS5 whole entry, looked up): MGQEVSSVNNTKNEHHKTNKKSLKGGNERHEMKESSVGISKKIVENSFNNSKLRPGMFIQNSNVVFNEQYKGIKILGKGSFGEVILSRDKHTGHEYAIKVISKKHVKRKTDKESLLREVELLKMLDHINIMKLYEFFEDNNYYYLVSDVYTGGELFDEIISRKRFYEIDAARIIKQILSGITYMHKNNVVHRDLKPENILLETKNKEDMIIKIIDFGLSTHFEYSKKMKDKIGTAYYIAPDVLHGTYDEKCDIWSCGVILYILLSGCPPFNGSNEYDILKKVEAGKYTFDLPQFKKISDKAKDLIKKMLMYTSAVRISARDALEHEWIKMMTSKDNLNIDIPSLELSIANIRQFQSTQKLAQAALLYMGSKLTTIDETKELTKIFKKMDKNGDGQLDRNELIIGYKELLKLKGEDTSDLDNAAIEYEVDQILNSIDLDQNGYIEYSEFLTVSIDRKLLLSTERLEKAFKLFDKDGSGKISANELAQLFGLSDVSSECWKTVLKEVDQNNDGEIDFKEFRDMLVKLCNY

Row | SMILES | growth inhibition [1] | inhibition [2] | inhibition [3] [%] | growth inhibition [4] | outcome [5] | outcome [6] | outcome [7] | outcome [8]
1 | c1cncc(-c2cccc(CNc3nccc(Nc4ccc(OCCN5CCOCC5)cc4)n3)c2)c1 | 27% | 1% | -2 | 93% (active) | inactive | inactive | inactive | inactive
2 | N#Cc1ccc(N[C@@H](CC2CCCCC2)C(=O)Nc2ccc(-c3ccccc3)cc2)c2ccccc12 | 99% (active) | 34% | -8 | 100% (active) | inactive | inactive | inactive | inactive
3 | CN(C)S(=O)(=O)c1cc(-c2ccc3nccc(-c4cccc(S(N)(=O)=O)c4)c3c2)cnc1N | 98% (active) | 35% | -2 | 100% (active) | inactive | inactive | inactive | inactive
4 | COc1ccc2nccc(NC(=O)C3CCC(NCc4ccc5c(c4)NC(=O)CS5)CC3)c2c1 (stereo not drawn) | 19% | 0% | -4 | 94% (active) | inactive | inactive | inactive | inactive
5 | COc1ccc2nccc(N3CCCN(CCNCc4ccc5c(n4)NC(=O)CS5)CC3)c2n1 | 10% | 8% | -2 | 100% (active) | inactive | inactive | inactive | inactive
6 | CN(C)CCN(C)Cc1ccc(-c2cccc(-c3nc4ccccc4[nH]3)c2)cc1 | 78% (active) | 46% | -1 | 101% (active) | inactive | inactive | inactive | inactive
7 | CCN(c1ccccc1)S(=O)(=O)c1ccc(OC)c(NC(=O)c2cccc(C(F)(F)F)c2)c1 | 70% (active) | 9% | -2 | 90% (active) | inactive | inactive | inactive | inactive
8 | CNCCNCc1ccc(-c2cccc(-c3nc4ccc(F)cc4[nH]3)c2)cc1 | 1% | 10% | -1 | 93% (active) | inactive | inactive | inactive | inactive
9 | C=C[C@H]1CN(CCCCCCC)CC[C@H]1CC(O)Cc1ccnc2cc(O)c(OC)cc12 (stereo partly drawn) | 59% (active) | 7% | 1 | 95% (active) | inactive | inactive | inactive | inactive
10 | COc1cc(OC)c(OC)cc1CN1CCC2(CC1)CN(Cc1ccc(Cl)c(Cl)c1)C(=O)O2 | 94% (active) | 8% | 3 | 90% (active) | inactive | inactive | inactive | inactive
11 | Cc1noc(C)c1-c1cccc(CNCc2cccc(-c3cccc(-c4nc5ccc(C(F)(F)F)cc5[nH]4)c3)c2)c1 | 95% (active) | 18% | 5 | 101% (active) | inactive | inactive | inactive | inactive
12 | Oc1ccc2c(c1CNC1CCCCC1)CCCC2 | 94% (active) | 0% | -3 | 98% (active) | inactive | inactive | inactive | inactive
13 | Fc1ccc2nc(-c3cccc(-c4ccc(CNCc5ccccc5)cc4)c3)[nH]c2c1 | 89% (active) | 27% | -1 | 102% (active) | inactive | inactive | inactive | inactive
14 | O=C(/C=C/c1ccc(Cl)c(Cl)c1)NCCC(CN1CCC(c2c[nH]c3ccccc23)CC1)c1ccccc1 (stereo not drawn) | 42% | 84% (active) | -6 | 100% (active) | inactive | inactive | inactive | inactive
15 | Oc1ccccc1Nc1nc(NCc2ccco2)c2ccccc2n1 | 71% (active) | 0% | 3 | 99% (active) | inactive | inactive | inactive | inactive
16 | Cc1cccc2[nH]c(-c3cccc(-c4cccc(NC(=O)C(C)CN(C)C)c4)c3)nc12 (stereo not drawn) | 97% (active) | 16% | -3 | 101% (active) | inactive | inactive | inactive | inactive
17 | CC1(C)CC(=O)c2c(O)cc(OCc3ccncc3)cc2O1 | 47% | 80% (active) | -1 | 92% (active) | inactive | inactive | inactive | inactive
18 | COc1cc2nc(N(C)CC3COc4ccccc4O3)nc(N)c2cc1OC (stereo not drawn) | 26% | 11% | -1 | 94% (active) | inactive | inactive | inactive | inactive
19 | CC(C)(C)C(=O)Nc1c(-c2cc(=O)oc3cc4c(cc23)CCC4)oc2ccccc12 | 100% (active) | -5% | 3 | 101% (active) | inactive | inactive | inactive | inactive
20 | O=S(=O)(NC1CCN(c2ccnc3cc(Cl)ccc23)C1)c1cccc(F)c1 (stereo not drawn) | 88% (active) | 19% | 5 | 98% (active) | inactive | inactive | inactive | inactive
21 | CN(C)CCC1CCN(CCS(=O)(=O)c2cccc(Nc3ccc(-c4ccsc4)cn3)c2)CC1 | 6% | 49% | 0 | 97% (active) | inactive | inactive | inactive | inactive

Row | SMILES | growth inhibition [1] | inhibition [2] | inhibition [3] [%] | growth inhibition [4] | outcome [5] | outcome [6] | outcome [7] | outcome [8]
22 | Cc1cccc(C(=O)NC(NC(=S)Nc2cc(Cl)ccc2Cl)C(Cl)(Cl)Cl)c1 (stereo not drawn) | 61% (active) | -8% | 1 | 94% (active) | inactive | inactive | inactive | inactive
23 | Cc1nnsc1C(=O)Nc1cccc(-c2csc(-c3nc4ccccc4[nH]3)c2)c1 | 50% (active) | 51% (active) | 8 | 94% (active) | inactive | inactive | inactive | inactive
24 | C=CC(=O)Nc1ccc(Cl)cc1C(O)c1ccccc1 (stereo not drawn) | 5% | -5% | 0 | 100% (active) | inactive | inactive | inactive | inactive
25 | CCc1ccc(C2=Nn3c(nnc3-c3cccs3)SC2)cc1 | 20% | 9% | 0 | 93% (active) | inactive | inactive | inactive | inactive
26 | CN(C)CCOc1cc(NC(=O)Nc2ccc(-c3ccccc3)cc2Cl)ccc1I | 93% (active) | 25% | 3 | 102% (active) | inactive | inactive | inactive | inactive
27 | Cc1cc(NCCC(=O)Nc2ccccc2)nc(NCCc2ccccc2)n1 | 8% | -8% | -3 | 99% (active) | inactive | inactive | inactive | inactive
28 | CCn1cc(C=C2Oc3c(ccc(O)c3CN3CCCCC3)C2=O)c2cc(OC)ccc21 | 99% (active) | -9% | -1 | 99% (active) | inactive | inactive | inactive | inactive
29 | O=S(=O)(NC1CCN(c2ccnc3cc(Cl)ccc23)C1)c1cccs1 (stereo not drawn) | 76% (active) | 6% | -4 | 102% (active) | inactive | inactive | inactive | inactive
30 | COc1ccc2nccc([C@@H](O)CN3CCC(NC(=O)/C=C/c4ccc5cc(C)[nH]c5c4)CC3)c2c1 | 93% (active) | 7% | -6 | 97% (active) | inactive | inactive | inactive | inactive
31 | Cc1cc(C(=O)CSc2nc3ccccc3n2-c2ccccc2)c(C)n1C1CCS(=O)(=O)C1 (stereo not drawn) | -3% | -18% | 0 | 92% (active) | inactive | inactive | inactive | inactive
32 | CCCCn1c(Sc2ccc(C#N)c([N+](=O)[O-])c2)nnc1-c1ccc(OC)cc1 | 61% (active) | 12% | 0 | 93% (active) | inactive | inactive | inactive | inactive
33 | CC(C)CCNc1nc(NCCc2ccccc2)c2cc(O)ccc2n1 | 97% (active) | 6% | 7 | 101% (active) | inactive | inactive | inactive | inactive
34 | Cc1ccc2nc(-c3cc(-c4cccc(CCN5CCOCC5)c4)cnc3N)[nH]c2c1 | 99% (active) | 50% (active) | -5 | 101% (active) | inactive | inactive | inactive | inactive
35 | O=C(/C=C/c1ccc(Br)cc1)NCCCCCN1CCC(c2c[nH]c3ccccc23)CC1 | 19% | 73% (active) | -2 | 99% (active) | inactive | inactive | inactive | inactive
36 | Cc1cccc2[nH]cc(C3CCN(CCC4CCN(C(=O)/C=C/c5ccc(Cl)c(Cl)c5)CC4)CC3)c12 | 8% | 13% | 2 | 91% (active) | inactive | inactive | inactive | inactive
37 | O=C(Cc1cnc[nH]1)Nc1ccc(-c2cccc(-c3nc4ccc(C(F)(F)F)cc4[nH]3)c2)cc1 | 95% (active) | 20% | -8 | 101% (active) | inactive | inactive | inactive | inactive
38 | Nc1c2c(nc3ccc(C(=O)Nc4ccc(Br)cc4)cc13)CCCC2 | 99% (active) | 40% | 1 | 102% (active) | inactive | inactive | inactive | inactive
39 | Cc1ccccc1N1CCN(c2ccc(C(=O)Nc3ccccc3)cc2)CC1 | 91% (active) | 22% | -2 | 89% (active) | inactive | inactive | inactive | inactive
40 | CCOc1cc(C(=O)Nc2ccc3nc(N4CCCCC4)cc(C)c3c2)cc(OCC)c1OCC | 2% | 26% | -6 | 100% (active) | inactive | inactive | inactive | inactive
41 | CN1CCC(N2CCN(Cc3ccc(-c4ccc(-c5nc6ccc(F)cc6[nH]5)s4)cc3)CC2)CC1 | 100% (active) | 62% (active) | 3 | 100% (active) | inactive | inactive | inactive | inactive
